According to PubChem BioAssay AID652062 (Broad Institute, 2013):
The whole screen tested about 1,400 compounds, of which about 1,100 (79%) were called active.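 How the source made its calls: active means fitted half-maximal concentration of a falling signal no higher than twice the top valid dose in every test run; inconclusive means runs disagree, or flat partial inhibition, or poor fit; inactive means every run inactive: flat, wrong direction, or potency beyond limit.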 The set was probably picked from earlier hits. The list is a sample of the results. Results with a measured potency or affinity are listed apart.

Test: inhibitors of clade B AD8 Env fusion, dose response, cell-based, cherry-pick (AID 652062)
Settings: HeLa-AD8 Env / CEM-CCR5 cell fusion, luciferase; at 35 µM (top of the series) unless noted

SMILES | activity change, negative = inhibition
C[C@H]1CN([C@@H](C)CO)S(=O)(=O)c2ccc(-c3cccc(F)c3)cc2O[C@H]1CN(C)S(=O)(=O)c1ccccc1 | -18.9%
CCOC(=O)C(C)Oc1cccc2c(=O)n(CC(=O)NCCc3ccc(OC)c(OC)c3)ccc12 (stereo not given) | 3.5%
CC(C)(C)c1ccc(-n2ncc3c2CCCC3NC(=O)CN2CCCC2=O)cc1 (stereo not given) | -53.4%
c1ccc(CSc2nnc([C@@H]3CCCN3)o2)cc1 | 25%
Cc1ccccc1S(=O)(=O)NC(=O)C1(C)CCN1C(=O)CCc1ccc(Cl)cc1Cl (stereo not given) | -6.19%
C[C@H](CO)N1C[C@H](C)[C@H](CN(C)Cc2ccccc2)Oc2c(NC(=O)Nc3ccc4c(c3)OCO4)cccc2C1=O | 19.6% [at 16 µM]
CNC[C@H]1Oc2c(NC(=O)Nc3ccc(C(F)(F)F)cc3)cccc2C(=O)N([C@@H](C)CO)C[C@H]1C | 50.6%
CC(C)CC#Cc1ccc2c(c1)O[C@@H](CN(C)C(=O)C1CCCCC1)[C@H](C)CN([C@@H](C)CO)S2(=O)=O | -88.1%
CCOc1ccc2c(c1)-c1c(ssc1=S)C(C)(C)N2C(=O)c1ccco1 | -10.3%
COc1cc(OC)cc(C(=O)N[C@H](C(=O)NCCc2c[nH]c3ccccc23)C(C)C)c1 | -23.6%
C[C@@H]1CN([C@@H](C)CO)C(=O)c2cccc(NS(=O)(=O)c3ccc(F)cc3)c2O[C@@H]1CN(C)Cc1ccc(-c2ccccc2)cc1 | 44.3% [at 16 µM]
C[C@H]1CN([C@@H](C)CO)C(=O)c2cc(NS(C)(=O)=O)ccc2O[C@@H]1CN(C)Cc1ccc(Cl)c(Cl)c1 | 37.5%
C[C@H]1CN([C@@H](C)CO)C(=O)Cc2cc(N(C)C)ccc2O[C@H]1CN(C)Cc1ccc(Cl)c(Cl)c1 | 15.3%
Cn1cc(S(=O)(=O)N2CCOCC2)cc1C(=O)Nc1cccc(Cl)c1 | -9.96%
COc1ccc(-c2nn(C)c(=O)c3ccccc23)cc1NC(=O)Cn1nc(C)c2ccccc2c1=O | 6.7%
Cc1cc(C(C)(C)C)oc1C(=O)N(CC(=O)NC1CCCC1)Cc1ccc(Cl)cc1 | -9.64%
Cc1ccccc1-n1c(=O)c2ccccc2n2cnnc12 | 40.3%
CCOC(=O)C1CCN(C(=O)c2ccc3c(c2)C(=O)N(c2ccccc2C)C3=O)CC1 | 68.2%
CCN(CC)CCN(C(=O)c1cc(Cl)sc1Cl)c1nc2cc3c(cc2s1)OCO3 | 54.2%
O=C(NCC[C@@H]1CC[C@@H](NS(=O)(=O)c2ccccc2F)[C@@H](CO)O1)c1ccc(F)cc1 | 36%
Cc1nc2sc(C(c3ccco3)N3CCC(Cc4ccccc4)CC3)c(O)n2n1 (stereo not given) | 111%
O=C(CNC(=O)c1cccc(-n2cccc2)c1)Nc1ccccc1Br | 4.51%
Nc1nonc1C(=O)NCCNCc1c(OCc2ccccc2F)ccc2ccccc12 | 10.1%
O=C(CCNC(=O)c1ccc(Br)cc1)NNC(=O)COc1ccccc1F | 9.15%
O=C(Nc1cc(Cl)cc(Cl)c1)C(c1ccccc1)N1CCCCC1 (stereo not given) | -7.46%

SMILES | activity change, negative = inhibition
C[C@H]1CN([C@@H](C)CO)C(=O)c2ccccc2-c2ccccc2CO[C@H]1CN(C)S(=O)(=O)c1ccccc1C#N | 30.6%
CCN1CCN(S(=O)(=O)c2ccc(Cl)c(C(=O)Nc3ccccc3N3CCCC3)c2)CC1 | 48.8%
CO[C@@H]1CN(C)C(=O)c2cc(NC(=O)Nc3ccc(Cl)cc3)ccc2OC[C@H](C)N(C)C[C@H]1C | -19.7%
C[C@@H]1CN([C@H](C)CO)C(=O)c2cc(C#Cc3ccncc3)cnc2O[C@@H]1CN(C)S(=O)(=O)c1ccccc1F | -27%
C[C@H](CO)N1C[C@H](C)[C@H](CN(C)S(=O)(=O)c2ccc(C#N)cc2)Oc2ncc(/C=C/c3ccccc3)cc2C1=O | 16.9% [at 16 µM]
S=c1nc[nH]c2c1[nH]c1ccc(Cl)cc12 | 149%
N#Cc1ccc(CSc2nnc(COc3ccccc3)n2-c2ccccc2)cc1 | 7.17%
C[C@H]1CN([C@@H](C)CO)C(=O)c2cc(NS(=O)(=O)c3ccc(F)cc3)ccc2O[C@H]1CN(C)S(=O)(=O)c1ccc(F)cc1 | 7.89%
CCCNC(=O)C[C@H]1C[C@H]2c3cc(NC(=O)CN(C)C)ccc3O[C@H]2[C@H](CO)O1 | -19.9% [at 16 µM]
CCCNC(=O)C[C@@H]1C[C@@H]2c3cc(NC(=O)Cc4ccncc4)ccc3O[C@@H]2[C@H](CO)O1 | -27.5%
CCCNC(=O)C[C@H]1C[C@H]2c3cc(NC(=O)Cc4ccncc4)ccc3O[C@H]2[C@H](CO)O1 | -15.2%
CCCNC(=O)C[C@@H]1C[C@@H]2c3cc(NC(=O)CN(C)C)ccc3O[C@@H]2[C@H](CO)O1 | 48.2%
C[C@H](CO)N1C[C@H](C)[C@@H](CN(C)CC2CC2)Oc2ccc(NS(C)(=O)=O)cc2CC1=O | 4.33%
C[C@@H]1CN([C@@H](C)CO)C(=O)Cc2cc(NC(=O)c3ccncc3)ccc2O[C@H]1CN(C)Cc1ccc(Cl)c(Cl)c1 | -39.7%
C[C@H]1CN([C@@H](C)CO)C(=O)Cc2cc(N(C)C)ccc2O[C@H]1CN(C)CC1CC1 | 11.8%
Nc1ccc(S(=O)(=O)c2ccc(N3CCOCC3)c(N)c2)cc1 | -17.7%
COc1ccccc1-c1ccc2c(c1)O[C@H](CN(C)S(=O)(=O)c1ccccc1)[C@H](C)CN([C@H](C)CO)S2(=O)=O | 18.5%
Cc1ccc(S(=O)(=O)N(C)C[C@H]2Oc3cc(-c4cccc(F)c4)ccc3S(=O)(=O)N([C@H](C)CO)C[C@H]2C)cc1 | -33.7%
COc1ccc2c3c([nH]c2c1)[C@@H](CO)N(C(=O)Nc1cccc(F)c1)CC31CCN(S(=O)(=O)c2ccccc2)CC1 | -99.7%
COc1ccc2c3c(n(C)c2c1)[C@@H](CO)N(C(=O)Nc1ccc(F)cc1)CC31CCN(Cc2cccc(F)c2)CC1 | -2.46%
COc1ccc2c3c(n(C)c2c1)[C@@H](CO)N(C(=O)C1CCOCC1)CC31CCN(Cc2cccc(F)c2)CC1 | -3.19%
COc1ccc2c3c([nH]c2c1)[C@H](CO)N(C(=O)Nc1cccc(F)c1)CC31CCN(S(=O)(=O)c2ccccc2)CC1 | -57.4%
CC1(C(=O)NCc2ccc3c(c2)OCO3)CCN1Cc1csc2ccccc12 (stereo not given) | -11%
CCNC1CCC(Nc2ccnc3cc(Cl)ccc23)CC1 (stereo not given) | -25.4%
CCCCCCc1nc2ccccc2c(=O)n1NC(=O)c1c(O)c2c(n(CC(C)C)c1=O)CCCC2 | -7.39%
